Our source for the Potency and outcome values is PubChem BioAssay (Tox21).

Several values for one entry are separate records, joined by “and”; a condition that tells them apart may be missing. Identical values can stand only once. Records with an inconclusive call do not appear. Where a structure was tested more than once in an assay, its records may differ in their call. Activity calls are given as the source filed them. Unless noted, calls follow the shape of the dose curve; as a rule, active = well fitted curve in the direction sought with a large enough effect in the repeat runs; inconclusive = weak or mixed curves; inactive = no such curve, though single readings can be large; an effect the other way counts as inactive or inconclusive.

Assay [1] can be described thus: qHTS assay to identify aromatase inhibitors - cell viability counter screen (AID 743084).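 Also: cells stimulated with testosterone during compound exposure; nearly all actives have a fitted effect of over 55% in size.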 Also: potency is read from the fitted curve at half-maximal effect. In general terms: Quantitative high-throughput screening tests each substance at several concentrations.
Assay [2] can be described thus: qHTS assay to identify small molecule that activate the aryl hydrocarbon receptor (AhR) signaling pathway - cell viability counter screen (AID 743086). Also: nearly all actives have a fitted effect of over 45% in size. Also: potency is read from the fitted curve at half-maximal effect. In outline: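 Cytotoxicity counter screen: CellTiter-Fluor signal (30 min, 37 C) in 4000 HepG2 cells/well carrying the DRE-luciferase reporter, following 24 h compound exposure at 37 C.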
The target in assay [3] is Peroxisome proliferator-activated receptor gamma (Homo sapiens) (UniProt P37231). In words: qHTS assay to identify small molecule agonists of the peroxisome proliferator-activated receptor gamma (PPARg) signaling pathway (AID 743094; active = well fitted activation curve with a large enough effect in the signal ratio in the repeat runs, not every such curve was filed as active; the % refers to the signal ratio). In a few lines:
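Agonist activity was taken from a beta-lactamase reporter (FRET substrate, 1 h at room temperature) in HEK293H cells carrying a PPARg UAS-bla construct. Compounds in DMSO were incubated 17 h at 37C after a 5 h cell pre-incubation.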

Assay [4] shares this target. In words: qHTS assay to identify small molecule antagonists of the peroxisome proliferator-activated receptor gamma (PPARg) signaling pathway (AID 743191; calls by dose curve; also: nearly all actives have a fitted effect of over 30% in size; also: potency is read from the fitted curve at half-maximal effect). In a few lines: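 Beta-lactamase reporter under UAS control in HEK293H PPARg-bla cells; compound treatment 17 h at 37C. Read-out: fluorescence intensity after 1 h room-temperature incubation with LiveBLAzer B/G FRET substrate.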

Assay [5] in a line: qHTS assay to identify small molecule antagonists of the peroxisome proliferator-activated receptor gamma (PPARg) signaling pathway - cell viability counter screen (AID 743194). Also: nearly all actives have a fitted effect of over 55% in size. Also: potency is read from the fitted curve at half-maximal effect. In a few lines: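 Viability was measured as CellTiter-Glo luminescence in GeneBLAzer PPARg UAS-bla HEK293H cells. These cells had been exposed 17 h at 37 C to compounds together with rosiglitazone at 50 nM final, with the beta-lactamase readout taken in the same wells.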

A short description of assay [6]: qHTS assay for small molecule agonists of the antioxidant response element (ARE) signaling pathway - cell viability counter screen (AID 743203; calls by dose curve; also: nearly all actives have a fitted effect of over 55% in size; also: potency is read from the fitted curve at half-maximal effect). In outline: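 Viability counter screen: CellTiter-Glo luminescence, read after 30 min at room temperature, in ARE-bla HepG2 wells. Compound exposure lasted 16 h at 37C/5% CO2, following a 5 h pre-incubation of the cells after plating.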

The nature of assay [7]: qHTS assay for small molecule activators of the heat shock response signaling pathway - cell viability counter screen (AID 743209). Also: nearly all actives have a fitted effect of over 50% in size. In outline: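 Cytotoxicity counter screen run in the same wells as the heat-shock bla reporter assay: HeLa HSE-bla cells, 5 h compound exposure at 37 C, viability read by CellTiter-Glo luminescence.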
Assay [8] can be described thus: qHTS assay for small molecule activators of the heat shock response signaling pathway (AID 743210; active = well fitted activation curve with a large enough effect in the signal ratio in the repeat runs, with a control signal flat, not every such curve was filed as active; the % refers to the signal ratio; also: series mostly up to about 63 µM). In outline: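 Compound exposure lasted 5 h at 37 C in HeLa cells carrying a heat-shock-element-driven beta-lactamase reporter. Read-out: fluorescence intensity after 2.5 h room-temperature loading with LiveBLAzer B/G FRET substrate.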
A short description of assay [9]: qHTS assay to identify small molecule agonists of the peroxisome proliferator-activated receptor delta (PPARd) signaling pathway - cell viability counter screen (AID 743211). Also: nearly all actives have a fitted effect of over 55% in size. Also: potency is read from the fitted curve at half-maximal effect. In outline:
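qHTS cell viability: PPARd-bla HEK293H; 17 h cpd, 37C; CellTiter-Glo, luminescence at 30 min RT.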

Assay [10] can be described thus: qHTS assay to identify small molecule antagonists of the peroxisome proliferator-activated receptor delta (PPARd) signaling pathway - cell viability counter screen (AID 743213). Also: nearly all actives have a fitted effect of over 50% in size. Also: potency is read from the fitted curve at half-maximal effect. In outline: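 HEK293H cells with the PPARd UAS-bla reporter, co-treated 17 h at 37 C with compounds and L165041 (300 nM final), were lysed with CellTiter-Glo. Luminescence indicated viable cell content.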

Assay [11] deals with Peroxisome proliferator-activated receptor delta (Homo sapiens) (UniProt Q03181). In words: qHTS assay to identify small molecule antagonists of the peroxisome proliferator-activated receptor delta (PPARd) signaling pathway (AID 743215; active = well fitted inhibition curve with a large enough effect in the signal ratio in the repeat runs, not every such curve was filed as active; the % refers to the signal ratio;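 also: cells stimulated with agonist L165041 at 300 nM final during compound exposure; series mostly up to about 62 µM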). In outline: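 Agonist L165041 (300 nM final) added with compound to PPARd-bla HEK293H UAS-bla reporter cells; 17 h incubation at 37 C. Read-out: LiveBLAzer FRET substrate, 2 h at room temperature, fluorescence intensity.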

Assay [12] in a line: qHTS assay to identify small molecule agonists of the farnesoid-X-receptor (FXR) signaling pathway - cell viability counter screen (AID 743218). Also: nearly all actives have a fitted effect of over 45% in size. Also: potency is read from the fitted curve at half-maximal effect. In a few lines: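 Viability counter screen in the same wells: CellTiter-Glo luminescence, 30 min room-temperature incubation, measured after the beta-lactamase read. Cells were GeneBLAzer FXR-UAS-bla HEK 293T, compound-treated 16 h at 37C.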

Assay [13] can be described thus: qHTS assay for small molecule agonists of the antioxidant response element (ARE) signaling pathway (AID 743202; active = well fitted activation curve with a large enough effect in the signal ratio in the repeat runs, not every such curve was filed as active; the % refers to the signal ratio; also: potency is read from the fitted curve at half-maximal effect). In a few lines: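 After 16 hours of compound treatment at 37 C, HepG2 cells with a stably integrated ARE-driven beta-lactamase reporter were loaded 2 hours at room temperature with LiveBLAzer B/G FRET substrate and fluorescence intensity measured.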
Assay [14] addresses Peroxisome proliferator-activated receptor delta (Homo sapiens) (UniProt Q03181). In words: qHTS assay to identify small molecule agonists of the peroxisome proliferator-activated receptor delta (PPARd) signaling pathway (AID 743212; calls by dose curve;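 also: HEK293H cells with PPARd UAS beta-lactamase reporter GeneBLAzer system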). In a few lines:
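Beta-lactamase reporter readout: a ratiometric FRET signal from the LiveBLAzer substrate after 2 h at room temperature. Compound exposure at 37 °C in PPARδ-bla HEK293H cells driven by an upstream activator sequence.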

Assay [15] in a line: qHTS assay to identify small molecule antagonists of the farnesoid-X-receptor (FXR) signaling pathway - cell viability counter screen (AID 743221; active = well fitted cell-killing curve with a large enough effect in the repeat runs, not every such curve was filed as active; also: nearly all actives have a fitted effect of over 50% in size). In a few lines:
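After a 5 h settling period, FXR-bla HEK 293T cells receive compound and chenodeoxycholic acid (50 uM final) and incubate 16 h at 37 C; CellTiter-Glo luminescence, read after 30 min at room temperature, reports cell viability.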

Assay [16] has as its target Vitamin D3 receptor (Homo sapiens) (UniProt P11473). In words: qHTS assay to identify small molecule antagonists of the vitamin D receptor (VDR) signaling pathway (AID 743223; active = well fitted inhibition curve with a large enough effect in the signal ratio in the repeat runs, not every such curve was filed as active; the % refers to the signal ratio). In outline: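 Reporter line VDR-bla; stimulus 1alpha,25-(OH)2 vitamin D3, 3 nM final; compound co-addition, 16 h 37C/5% CO2; LiveBLAzer B/G substrate 2 h RT; fluorescence intensity.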
The target is the same in assay [17]. Put plainly: qHTS assay to identify small molecule agonists of the vitamin D receptor (VDR) signaling pathway (AID 743222; calls by dose curve). In outline: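 Agonist mode, beta-lactamase reporter: fluorescence from LiveBLAzer B/G FRET substrate (2 h, room temperature) read after 16 h compound treatment at 37 C of VDR-bla cells, which were pre-incubated 4 h after seeding.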
Assay [18] addresses Aryl hydrocarbon receptor (Homo sapiens) (UniProt P35869). Put plainly: qHTS assay to identify small molecule that activate the aryl hydrocarbon receptor (AhR) signaling pathway (AID 743085).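 Also: HG2L7.5c1 human HepG2 liver cells with stably integrated DRE-driven firefly reporter; series mostly up to about 70 µM; nearly all actives have a fitted effect of over 15% in size.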 In a few lines: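 AhR agonist activity is inferred from enhanced light output of a DRE-controlled firefly luciferase reporter in HepG2 cells, measured with ONE-Glo following 24 h treatment at 37C.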

The target in assay [19] is Bile acid receptor (Homo sapiens) (UniProt Q96RI1). In words: qHTS assay to identify small molecule antagonists of the farnesoid-X-receptor (FXR) signaling pathway (AID 743217; active = well fitted inhibition curve with a large enough effect in the signal ratio in the repeat runs, not every such curve was filed as active; the % refers to the signal ratio; also: potency is read from the fitted curve at half-maximal effect). In outline: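 Antagonist mode: chenodeoxycholic acid at 50 uM final stimulates a UAS-driven beta-lactamase reporter in HEK 293T FXR-bla cells during 16 h, 37C compound exposure. Read-out is FRET substrate fluorescence after 2 h at room temperature.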

Assay [20] shares this target. In words: qHTS assay to identify small molecule agonists of the farnesoid-X-receptor (FXR) signaling pathway (AID 743220; active = well fitted activation curve with a large enough effect in the signal ratio in the repeat runs, not every such curve was filed as active; the % refers to the signal ratio). In outline: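 FXR-UAS-bla HEK 293T cells carrying a UAS-driven beta-lactamase reporter were plated for 5 h at 37C/5% CO2, then exposed to DMSO-dissolved Tox21 10K compounds for 16 h at 37C. A LiveBLAzer B/G FRET substrate was loaded for 2 h at room temperature before fluorescence reading.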

Peroxisome proliferator-activated receptor delta (Homo sapiens), sequence (Q03181 whole entry, looked up): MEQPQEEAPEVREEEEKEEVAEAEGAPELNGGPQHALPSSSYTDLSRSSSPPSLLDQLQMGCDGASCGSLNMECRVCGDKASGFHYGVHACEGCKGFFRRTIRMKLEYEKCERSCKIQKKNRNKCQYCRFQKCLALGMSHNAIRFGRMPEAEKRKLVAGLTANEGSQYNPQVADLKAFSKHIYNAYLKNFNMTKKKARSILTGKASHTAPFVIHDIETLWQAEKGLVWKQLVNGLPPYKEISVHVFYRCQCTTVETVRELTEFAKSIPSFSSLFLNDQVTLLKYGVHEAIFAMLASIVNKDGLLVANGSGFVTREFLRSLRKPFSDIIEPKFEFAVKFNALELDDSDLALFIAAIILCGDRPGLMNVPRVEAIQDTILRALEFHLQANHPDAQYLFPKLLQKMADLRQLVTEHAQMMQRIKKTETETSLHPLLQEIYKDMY
Peroxisome proliferator-activated receptor gamma (Homo sapiens), sequence (P37231 whole entry, looked up): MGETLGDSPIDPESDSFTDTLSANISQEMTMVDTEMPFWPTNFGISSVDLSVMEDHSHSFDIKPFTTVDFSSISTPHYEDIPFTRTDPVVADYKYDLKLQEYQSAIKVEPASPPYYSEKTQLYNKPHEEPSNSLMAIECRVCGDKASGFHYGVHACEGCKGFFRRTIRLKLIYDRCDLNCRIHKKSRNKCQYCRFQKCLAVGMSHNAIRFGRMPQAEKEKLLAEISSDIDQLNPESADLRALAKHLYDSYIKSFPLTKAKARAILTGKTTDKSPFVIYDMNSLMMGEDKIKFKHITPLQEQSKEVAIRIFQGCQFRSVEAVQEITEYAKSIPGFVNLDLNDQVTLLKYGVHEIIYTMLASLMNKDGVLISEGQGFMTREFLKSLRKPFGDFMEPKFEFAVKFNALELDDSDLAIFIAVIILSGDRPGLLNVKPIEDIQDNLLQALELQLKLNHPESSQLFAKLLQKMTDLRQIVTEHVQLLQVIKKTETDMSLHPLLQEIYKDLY
Vitamin D3 receptor (Homo sapiens), sequence (P11473 whole entry, looked up): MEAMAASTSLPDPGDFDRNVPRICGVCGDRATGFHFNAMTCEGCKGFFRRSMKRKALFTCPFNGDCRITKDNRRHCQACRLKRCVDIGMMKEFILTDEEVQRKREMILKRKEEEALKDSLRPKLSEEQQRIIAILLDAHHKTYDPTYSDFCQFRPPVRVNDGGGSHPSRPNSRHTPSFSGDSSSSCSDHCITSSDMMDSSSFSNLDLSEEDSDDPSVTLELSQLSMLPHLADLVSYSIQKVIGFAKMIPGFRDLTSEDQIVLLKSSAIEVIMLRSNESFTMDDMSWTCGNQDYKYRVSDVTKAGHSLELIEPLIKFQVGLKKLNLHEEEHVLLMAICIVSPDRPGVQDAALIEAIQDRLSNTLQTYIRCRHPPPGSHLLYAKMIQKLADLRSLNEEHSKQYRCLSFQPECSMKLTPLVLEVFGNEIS
Bile acid receptor (Homo sapiens), sequence (Q96RI1 whole entry, looked up): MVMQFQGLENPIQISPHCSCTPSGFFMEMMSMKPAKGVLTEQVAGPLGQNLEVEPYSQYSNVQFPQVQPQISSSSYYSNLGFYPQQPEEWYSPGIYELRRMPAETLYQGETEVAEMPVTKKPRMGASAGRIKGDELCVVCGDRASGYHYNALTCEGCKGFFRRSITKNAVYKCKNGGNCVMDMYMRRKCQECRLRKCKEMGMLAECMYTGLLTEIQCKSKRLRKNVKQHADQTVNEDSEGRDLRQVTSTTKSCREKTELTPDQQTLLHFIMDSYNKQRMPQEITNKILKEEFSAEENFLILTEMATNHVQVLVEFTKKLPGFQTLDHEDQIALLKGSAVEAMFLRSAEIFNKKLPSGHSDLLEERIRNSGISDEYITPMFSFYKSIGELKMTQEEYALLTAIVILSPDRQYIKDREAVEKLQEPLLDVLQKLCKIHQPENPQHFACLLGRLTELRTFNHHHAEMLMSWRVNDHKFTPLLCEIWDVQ
Aryl hydrocarbon receptor (Homo sapiens), sequence (P35869 whole entry, looked up): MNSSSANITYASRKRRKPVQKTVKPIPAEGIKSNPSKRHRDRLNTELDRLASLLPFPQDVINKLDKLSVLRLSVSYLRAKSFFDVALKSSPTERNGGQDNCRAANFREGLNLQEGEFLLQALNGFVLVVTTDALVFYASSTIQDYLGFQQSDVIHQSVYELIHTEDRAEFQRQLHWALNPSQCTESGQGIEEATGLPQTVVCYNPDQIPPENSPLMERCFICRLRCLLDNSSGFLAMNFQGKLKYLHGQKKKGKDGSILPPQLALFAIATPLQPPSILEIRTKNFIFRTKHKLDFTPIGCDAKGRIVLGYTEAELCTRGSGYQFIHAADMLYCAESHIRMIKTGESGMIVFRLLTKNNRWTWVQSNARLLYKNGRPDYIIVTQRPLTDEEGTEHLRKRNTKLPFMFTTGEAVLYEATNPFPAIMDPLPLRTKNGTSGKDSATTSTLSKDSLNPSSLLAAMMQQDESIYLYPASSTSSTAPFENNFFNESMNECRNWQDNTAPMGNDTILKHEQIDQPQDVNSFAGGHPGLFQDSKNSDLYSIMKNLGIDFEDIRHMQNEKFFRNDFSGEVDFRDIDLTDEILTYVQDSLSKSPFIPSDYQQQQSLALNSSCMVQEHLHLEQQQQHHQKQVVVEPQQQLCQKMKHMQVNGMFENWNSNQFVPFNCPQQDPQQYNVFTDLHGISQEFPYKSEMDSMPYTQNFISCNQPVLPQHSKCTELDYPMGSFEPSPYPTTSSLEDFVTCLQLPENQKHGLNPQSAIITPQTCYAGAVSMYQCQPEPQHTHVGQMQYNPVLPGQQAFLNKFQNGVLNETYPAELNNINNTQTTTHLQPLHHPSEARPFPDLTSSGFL

For `c1ccc2c(c1)ccc1ncccc12`, the Potency entry in [1], in assay [2], in [4], in [5], in assay [6] and in assay [7] was “inactive” throughout. Further, the Potency entry in assay [9], in [10] and in assay [12] was “inactive” throughout. Besides, the call in assay [3], in assay [8] and in assay [11] was inactive.

Consider `CCC/C=C/C=O`, for which the Potency result in assay [1], in assay [2], in assay [5], in assay [13], in assay [6] and in assay [7] was “inactive” each time. Also, the Potency result in assay [9], in assay [10] and in assay [12] was “inactive” each time. The call in [3], in assay [8] and in [14] was inactive.

As to `Nc1ccc2c(O)cc(S(=O)(=O)O)cc2c1`, the Potency result in assay [1], in assay [5], in assay [6], in assay [7], in assay [9] and in [10] was “inactive” each time. For the same molecule, the Potency result in assay [12] and in assay [15] was “inactive” each time. In addition, the Potency in assay [2] is 9.7 µM (active). Moreover, the molecule was classed as inactive in assay [8], in [14] and in [11].

Take `O=C1OC2(c3ccccc31)c1cc(I)c(O)c(I)c1Oc1c2cc(I)c(O)c1I`: the Potency entry in assay [5], in [13], in assay [6], in assay [7], in [9] and in assay [12] was “inactive” in each case. Moreover, the Potency result in [15] was “inactive”. The molecule was classed as inactive in assay [8], in assay [14], in assay [11] and in assay [16]. Moreover, the Potency result in assay [10] was “inactive and 33.4 µM (active)”.

Consider `O=[Se](O)O`, for which the Potency entry in assay [1], in assay [5], in [13], in assay [6], in assay [7] and in assay [9] was “inactive” in each case. Further, the Potency result in assay [10], in [12] and in assay [15] was “inactive” throughout. The Potency in [2] is 27.3 µM (active) and inactive. Besides, the call in assay [8], in assay [14] and in assay [11] was inactive.

Consider `C=C1C[C@H]2[C@@H]3C=C(C)C4=CC(=O)CC[C@]4(C)[C@H]3CC[C@]2(C)[C@@]1(OC(C)=O)C(C)=O`, for which the Potency result in assay [1], in assay [2], in assay [4], in assay [6], in [7] and in assay [9] was “inactive” in each case. Besides, the Potency entry in assay [10] and in assay [12] was “inactive” throughout. Also, the call in [3] and in assay [8] was inactive. The Potency in assay [13] is 17.6 µM (active) and 29.8 µM (active).

As to `Nc1cc([N+](=O)[O-])ccc1C(=O)O`, the Potency entry in assay [1], in [2], in assay [4], in assay [13], in assay [6] and in [7] was “inactive” in each case. The Potency result in [9], in assay [10], in assay [12] and in [15] was “inactive” throughout. The call in assay [3], in assay [8], in assay [14], in [11], in assay [17] and in assay [16] was inactive.

`C=CCOC(=O)C(=C)C`: the Potency entry in assay [2], in assay [13], in assay [6], in assay [7], in [9] and in assay [10] was “inactive” each time. Moreover, the Potency result in assay [12] was “inactive”. In addition, the molecule was called inactive in assay [8], in assay [14], in [11], in assay [17] and in assay [16].

As for `Oc1ccc(C(c2ccc(O)cc2)C(Cl)(Cl)Cl)cc1`, the Potency entry in assay [2], in [7] and in [15] was “inactive” throughout. Further, the Potency was 6.92 µM (active) in [4]; 43.5 µM (active) in assay [5]; 68.6 µM (active) in assay [6]; 54.9 µM (active) in assay [9]; 38.9 µM (active) in [10]. Besides, the call in assay [8] and in [17] was inactive.

For the molecule `COCCOCCOCCO`, the Potency result in assay [1], in assay [2], in [5], in assay [13], in assay [6] and in assay [7] was “inactive” each time. Also, the Potency entry in [9], in assay [10], in [12] and in assay [15] was “inactive” in each case. The molecule was called inactive in assay [8], in assay [14], in assay [17] and in assay [16].

As for `Cc1ccc(C(C)(C)C)c(O)c1`, the Potency result in assay [18], in assay [2], in assay [4], in [5], in assay [13] and in [6] was “inactive” each time. Moreover, the Potency entry in [7], in assay [9], in [10], in [19], in assay [12] and in assay [15] was “inactive” throughout. The molecule was called inactive in assay [3], in [8], in assay [20], in [17] and in [16].

As to `CN(C)C`, the Potency result in [1], in assay [2], in [4], in assay [13], in [6] and in [7] was “inactive” each time. The Potency result in assay [9], in [10], in assay [12] and in [15] was “inactive” each time. Besides, the outcome in [3], in assay [8] and in [17] was inactive.

On to `CC/C(=C(/CC)c1ccc(O)cc1)c1ccc(O)cc1`, for which the Potency result in assay [1] was “inactive and 68 µM (active)”; in [9], 61.6 µM (active); in assay [10], 34.4 µM (active); in [19] it was 16.8 µM (active). For the same molecule, the Potency result in assay [2], in assay [7] and in [15] was “inactive” in each case. Besides, the outcome in assay [20], in assay [17] and in [16] was inactive.

Turning to `C=C[C@H]1CN2CC[C@H]1C[C@@H]2[C@@H](O)c1ccnc2ccc(OC)cc12`, the Potency result in assay [1], in assay [2], in [5], in assay [13], in assay [6] and in [7] was “inactive” in each case. Besides, the Potency entry in assay [9] and in assay [10] was “inactive” each time. Moreover, the call in assay [14] and in assay [11] was inactive. In addition, in assay [12], the Potency is 24.1 µM (active) and inactive.

As to `NCCN`, the Potency entry in assay [1], in assay [2], in [5], in [13], in [6] and in [7] was “inactive” in each case. Further, the Potency entry in assay [9] is “inactive”. Besides, the outcome in assay [8], in [14] and in assay [11] was inactive.
